In general, AC50 refers to the concentration at which the activity in the assay is half-maximal.

Inconclusive results are not listed. Calls of active or inactive are those of the source. Rule for the calls, unless noted: active = hit-call score of the fitted dose curve at least 0.9, where 1 is the maximum; inactive = score below 0.9.

Eleven compounds from PubChem BioAssay (EPA / NIEHS) can be followed below.

The target of experiment [1] is Steroid hormone receptor ERR1 (Homo sapiens) (UniProt P11474). Nature of the experiment: ATG_ERRa_TRANS: Attagene TRANS-FACTORIAL HepG2 Assay for human Estrogen-Related Receptor alpha (ERRa) (AID 2282971; active = hit-call score of the fitted dose curve at least 0.9, where 1 is the maximum). The conditions noted are these: HepG2 Attagene TRANS reporter, ERRa transactivation. The gist of the method: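 Reporter transcript induction was quantified by RT-PCR and capillary electrophoresis of FAM-labelled, HpaI-cut products after 24 h treatment of HepG2 cells carrying transiently transfected GAL4-UAS reporter units and an exogenous ERRa-Gal4 fusion; activity scored as increase over DMSO.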
Sequence of Steroid hormone receptor ERR1 (Homo sapiens) (P11474 whole entry, looked up, the tested form may be a part): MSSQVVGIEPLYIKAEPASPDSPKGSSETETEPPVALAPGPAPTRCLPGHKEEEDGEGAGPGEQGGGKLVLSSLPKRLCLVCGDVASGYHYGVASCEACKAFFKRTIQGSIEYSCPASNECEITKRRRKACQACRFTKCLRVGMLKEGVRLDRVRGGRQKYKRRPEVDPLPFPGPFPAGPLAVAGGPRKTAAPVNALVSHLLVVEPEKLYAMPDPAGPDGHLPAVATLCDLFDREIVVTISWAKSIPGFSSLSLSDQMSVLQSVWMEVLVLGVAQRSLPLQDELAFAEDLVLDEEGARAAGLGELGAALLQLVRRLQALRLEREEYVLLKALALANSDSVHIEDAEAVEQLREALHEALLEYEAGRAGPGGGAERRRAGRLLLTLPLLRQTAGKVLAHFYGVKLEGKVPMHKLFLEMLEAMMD

Experiment [2] in a line: BSK_3C_Vis: BioMAP Diversity Plus: 3C Assay for Morphology Visualization (AID 2283025).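 For AC50: light microscopy image of cell morphology used as background control.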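 Note: fitted both ways so gain or loss versus DMSO counts.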 The settings on record: primary human endothelial cells (HUVEC). The gist of the method:
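Light-microscopy morphology readout, 24 h exposure, human primary umbilical vein endothelium; analysed relative to DMSO with bidirectional fitting.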

Read-out in experiment [3]: Transforming growth factor beta 1 (TGFb1), TGFB1 (gene 7040)
The experiment in a line: BSK_BE3C_TGFb1: BioMAP Diversity Plus: BE3C Assay for Transforming growth factor beta 1 (TGFb1) Biomarker Activity (AID 2283036;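 note: TGF-b1 protein level measured by ELISA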). The conditions noted are these: primary human bronchial epithelial cells; actives raise or lower the signal. The gist of the method: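 TGF-b1 measured via ELISA, 24 h after chemical dosing of human bronchial epithelial cells (BE3C). Overt cytotoxicity assessed in parallel by SRB (0.1%, TCA-fixed, 560 nm); analysis bidirectional relative to DMSO.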

Read-out in experiment [4]: Transforming growth factor beta 1 (TGFb1), TGFB1 (gene 7040)
Nature of the experiment: BSK_KF3CT_TGFb1: BioMAP Diversity Plus: KF3CT Assay for Transforming growth factor beta 1 (TGFb1) Biomarker Activity (AID 2283072). The conditions noted are these: primary human keratinocytes with fibroblasts; actives raise or lower the signal. The gist of the method: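 TGF-b1 ELISA on a 24 h dosed co-culture of human keratinocytes and foreskin fibroblasts; cytotoxicity tracked in parallel cultures by SRB staining.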

Experiment [5] in a line: BSK_BT_PBMCCytotoxicity: PBMC Cytotoxicity Assessment in the BioMAP Diversity Plus: BT Assay (AID 2284225).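 Note: PBMC viability measured by Alamar Blue dye reduction fluorescence.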 The conditions noted are these: primary human B cells with PBMC. The gist of the method: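 Primary human co-culture of B cells and PBMC, pre-dosed 1 h then activated with SEB and TSST-1. Cytotoxicity is taken from Alamar Blue dye reduction, added for 6 h at the end of a 90 h incubation.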

Read-out in experiment [6]: Secreted IgG (sIgG), gene 3500
Nature of the experiment: BSK_BT_sIgG: BioMAP Diversity Plus: BT Assay for Secreted IgG (sIgG) Biomarker Activity (AID 2284226). The settings on record: primary human B cells with PBMC. The gist of the method:
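In this multiplexed co-culture system, ELISA quantifies sIgG 24 h post-treatment. Endpoint analysis uses positive fitting direction, DMSO negative control.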

A short description of experiment [7]: BSK_BT_Bcell_Proliferation: Viability Assessment in the BioMAP Diversity Plus: BT Assay for B cell Proliferation (AID 2284227). The settings on record: primary human B cells with PBMC. The gist of the method:
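SRB-based protein staining (0.1% SRB after 10% TCA fixation, 560 nm) quantifies proliferation in human B cells co-cultured with PBMC, 72 h post-dosing, with signal gain scored relative to DMSO negative control.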

Read-out in experiment [8]: Interleukin 17A (IL17A), IL17A (gene 3605)
The experiment in a line: BSK_BT_xIL17A: BioMAP Diversity Plus: BT Assay for Interleukin 17A (IL17A) Biomarker Activity (AID 2284229). The conditions noted are these: primary human B cells with PBMC. The gist of the method: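 Secreted IL-17A was the measured endpoint, read by Luminex xMAP multiplex in supernatants of a human B cell/PBMC co-culture harvested 24 h after chemical dosing. Signal increase relative to DMSO defined activity.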

Read-out in experiment [9]: Tumor necrosis factor (Homo sapiens) (UniProt P01375)
The experiment in a line: BSK_BT_xTNFa: BioMAP Diversity Plus: BT Assay for Tumor necrosis factor alpha (TNF-alpha) Biomarker Activity (AID 2284230). The settings on record: primary human B cells with PBMC. The gist of the method: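 Compounds were added to a B cell plus PBMC co-culture, and after 24 h secreted TNF-alpha was quantified with Luminex xMAP technology, with responses fitted upward from the DMSO control.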

Read-out in experiment [10]: Collagen I, COL1A1 (gene 1277)
Nature of the experiment: BSK_MyoF_CollagenI: BioMAP Diversity Plus: MyoF Assay for Collagen I Biomarker Activity (AID 2284238). The conditions noted are these: primary human lung fibroblasts. The gist of the method:
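Lung fibroblasts (human primary) dosed, 24 h; Collagen I by ELISA; positive-direction fit vs DMSO control. Parallel SRB total-protein staining (0.1% SRB, 10% TCA fixation, 560 nm) flags overt cytotoxicity.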

Read-out in experiment [11]: Collagen III, COL3A1 (gene 1281)
Nature of the experiment: BSK_MyoF_CollagenIII: BioMAP Diversity Plus: MyoF Assay for Collagen III Biomarker Activity (AID 2284239). The settings on record: primary human lung fibroblasts. The gist of the method:
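ELISA read-out of collagen III from human lung fibroblasts after 24 h of chemical treatment. The DMSO control served as negative control and baseline, with values fitted in the positive direction.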

Read-out in experiment [12]: Interleukin 17F (IL17F), IL17F (gene 112744)
The experiment in a line: BSK_BT_xIL17F: BioMAP Diversity Plus: BT Assay for Interleukin 17F (IL17F) Biomarker Activity (AID 2284243). The settings on record: primary human B cells with PBMC. The gist of the method: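 Compound was added to co-cultures of human B cells and PBMC. After 24 hours, IL-17F released into the medium was measured with LumineX xMAP technology. Responses were then fitted upward relative to DMSO.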

Read-out in experiment [13]: Actin alpha 1 (ACTA1), ACTA1 (gene 58)
The experiment in a line: BSK_MyoF_ACTA1: BioMAP Diversity Plus: MyoF Assay for Actin alpha 1 (ACTA1) Biomarker Activity (AID 2284244). The settings on record: primary human lung fibroblasts. The gist of the method:
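MyoF fibroblast system (human lung); a-SMA quantified via ELISA at 24 h; DMSO-normalised, gain-of-signal endpoint.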

Read-out in experiment [14]: Interleukin 2 (IL2), IL2 (gene 3558)
The experiment in a line: BSK_BT_xIL2: BioMAP Diversity Plus: BT Assay for Interleukin 2 (IL2) Biomarker Activity (AID 2284245). The conditions noted are these: primary human B cells with PBMC. The gist of the method: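 Co-cultures of primary human B cells and PBMC are treated with chemical and sampled at 24 h. IL-2 secretion is quantified by Luminex xMAP, with DMSO-treated wells as baseline.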

Read-out in experiment [15]: Basic fibroblast growth factor (bFGF), FGF2 (gene 2247)
Nature of the experiment: BSK_MyoF_bFGF: BioMAP Diversity Plus: MyoF Assay for Basic fibroblast growth factor (bFGF) Biomarker Activity (AID 2284246). The conditions noted are these: primary human lung fibroblasts. The gist of the method:
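Fibroblasts from human lung, 24 h dosing. bFGF by ELISA; gain of signal over DMSO.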

Read-out in experiment [16]: Collagen IV, COL4A1 (gene 1282)
The experiment in a line: BSK_MyoF_CollagenIV: BioMAP Diversity Plus: MyoF Assay for Collagen IV Biomarker Activity (AID 2284247). The settings on record: primary human lung fibroblasts. The gist of the method:
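Lung fibroblasts (human primary) treated with chemicals were assayed after 24 h for Collagen IV using an ELISA, with DMSO serving as negative control and baseline for a positive-direction fit.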

Read-out in experiment [17]: Interleukin-8 (IL8), CXCL8 (gene 3576)
The experiment in a line: BSK_MyoF_IL8: BioMAP Diversity Plus: MyoF Assay for Interleukin-8 (IL8) Biomarker Activity (AID 2284261). The settings on record: primary human lung fibroblasts. The gist of the method: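 IL-8 levels were measured by ELISA in human lung fibroblasts harvested 24 h after compound addition. Responses were analysed as gain of signal over the DMSO baseline.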

Experiment [18] deals with Peroxisome proliferator-activated receptor gamma (Homo sapiens) (UniProt P37231). Nature of the experiment: OT_PPARg_PPARgSRC1_1440: Odyssey Thera (OT) 24-hour Protein-Complementation Assay for Peroxisome Proliferator-activated Receptor Gamma/ SRC-1 Co-activator (AID 2283388; active = hit-call score of the fitted dose curve at least 0.9, where 1 is the maximum;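 note: nuclear to cytoplasmic ratio of reconstituted Venus YFP fluorescence in fixed imaged cells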). The gist of the method: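 Protein-fragment complementation between PPARg and coactivator SRC-1 was measured by fluorescence imaging in transiently transfected HEK293T cells after 24 h treatment. Signal was quantified as N/C ratio in the 488 nm channel, with DMSO as negative control.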
Sequence of Peroxisome proliferator-activated receptor gamma (Homo sapiens) (P37231 whole entry, looked up, the tested form may be a part): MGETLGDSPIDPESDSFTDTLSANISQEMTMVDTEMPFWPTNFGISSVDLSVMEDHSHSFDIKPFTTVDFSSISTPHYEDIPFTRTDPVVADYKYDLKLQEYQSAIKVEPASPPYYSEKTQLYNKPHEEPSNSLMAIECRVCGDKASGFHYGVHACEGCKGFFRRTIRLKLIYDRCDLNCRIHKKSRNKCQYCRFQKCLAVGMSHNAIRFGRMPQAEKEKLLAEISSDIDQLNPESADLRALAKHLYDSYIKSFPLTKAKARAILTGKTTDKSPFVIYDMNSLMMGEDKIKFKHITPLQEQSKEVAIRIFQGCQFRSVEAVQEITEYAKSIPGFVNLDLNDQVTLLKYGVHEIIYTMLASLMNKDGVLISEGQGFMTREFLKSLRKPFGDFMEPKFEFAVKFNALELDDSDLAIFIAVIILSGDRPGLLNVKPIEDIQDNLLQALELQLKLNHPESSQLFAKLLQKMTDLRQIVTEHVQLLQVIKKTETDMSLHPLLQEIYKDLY

A short description of experiment [19]: ACEA_AR_agonist_AUC_viability: ACEA Biosciences xCELLigence Real-Time Cell Analysis on Androgen Receptor Agonism for Viability (AID 2283775; active = hit-call score of the fitted dose curve at least 0.9, where 1 is the maximum). The gist of the method: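 Viability endpoint from xCELLigence impedance in 22Rv1 prostate cells at 80 h. Eight-point series, 100 uM maximum final.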
Experiment [20] in a line: ACEA_AR_antagonist_AUC_viability: ACEA Biosciences xCELLigence Real-Time Cell Analysis on Androgen Receptor Antagonism for Viability (AID 2283776; active = hit-call score of the fitted dose curve at least 0.9, where 1 is the maximum;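 note: 22Rv1 human prostate cancer cells growing on impedance electrode plates; area under impedance growth curve at 80 h after dosing as viability; hits lower the growth signal relative to DMSO meaning cytotoxicity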). The gist of the method: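 22Rv1 prostate cells, continuous dosing up to 100 uM final (0.5% DMSO max), duplicate plates. Growth measured by impedance; AUC at 80 h, loss of signal vs DMSO.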

Sequence of Tumor necrosis factor (Homo sapiens) (P01375 whole entry, looked up): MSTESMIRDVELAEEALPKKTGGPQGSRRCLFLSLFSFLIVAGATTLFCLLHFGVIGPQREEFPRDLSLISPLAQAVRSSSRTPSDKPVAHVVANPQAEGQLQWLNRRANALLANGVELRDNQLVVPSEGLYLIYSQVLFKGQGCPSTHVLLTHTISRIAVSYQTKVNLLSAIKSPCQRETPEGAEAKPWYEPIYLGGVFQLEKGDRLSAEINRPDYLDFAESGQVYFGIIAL

On to `O=c1[nH]c(Cl)c(Cl)cc1Cl`, for which the compound was classed as inactive in experiment [1], in experiment [2], in experiment [3], in [4], in [5] and in [6]. Also, the result in experiment [7], in [8], in experiment [9], in [10], in experiment [11] and in [12] was inactive. Further, the result in [13], in experiment [14], in [15], in experiment [16] and in [17] was inactive.

In the case of `O=P(O)(Oc1ccccc1)Oc1ccccc1`, the outcome in [18] was inactive.

For `N#Cc1cc(I)c(O)c(I)c1`, the compound was called inactive in experiment [1].

For `C[N+](=O)[O-]`, the call in experiment [1] was inactive.

Turning to `CC(C)(C)C(O)C(Oc1ccc(-c2ccccc2)cc1)n1cncn1` (centres undefined), the concentration at half-maximal activity (AC50) in experiment [2] was 37.6 µM (active); in experiment [4] it was 20 µM (active); in experiment [6], 17.9 µM (active); in [7], 29.8 µM (active); in experiment [10], 36.9 µM (active); in [11] it was 30.5 µM (active). The AC50 in [13] is 34.5 µM (active); in [14], 20 µM (active); in experiment [15], 33.6 µM (active); in experiment [16] it was 20 µM (active). Further, the outcome in experiment [3], in [5], in [8], in experiment [9], in experiment [12] and in [17] was inactive.

As for `CC(C)(c1cc(Cl)c(O)c(Cl)c1)c1cc(Cl)c(O)c(Cl)c1`, the half-maximal activity concentration (AC50) in experiment [2] was 39.6 µM (active); in [4], 5.27 µM (active); in experiment [10], 5.31 µM (active); in experiment [11] it was 9.8 µM (active); in experiment [13] it was 6.18 µM (active); in [15], 30.9 µM (active). Moreover, the AC50 in [17] is 34 µM (active). Further, the result in experiment [3], in [18], in experiment [19], in [20], in experiment [5] and in [6] was inactive. In addition, the outcome in [7], in experiment [8], in [9], in experiment [12], in [14] and in [16] was inactive.

In the case of `CC1(C)C(=O)NC(=O)NC1=O`, the call in [1] was inactive.

As to `CN(N=O)c1ccccc1`, the outcome in experiment [1] was inactive.

Turning to `CCCC=NO`, the call in experiment [18], in experiment [19] and in experiment [20] was inactive.

For `CCCCCCCCCCCC#N`, the AC50 in experiment [2] is 40.2 µM (active); in experiment [10], 20.6 µM (active); in experiment [11], 29.6 µM (active); in [13] it was 26.5 µM (active); in experiment [15], 32.9 µM (active). Also, the outcome in experiment [3], in experiment [4], in experiment [5], in [6], in experiment [7] and in experiment [8] was inactive. Also, the outcome in experiment [9], in experiment [12], in experiment [14], in experiment [16] and in [17] was inactive.

Regarding `c1ccc2c(c1)CCCC2`, the call in experiment [18], in [19] and in experiment [20] was inactive.
